Experimental data taken from PubChem BioAssay (NCATS).
Values joined by “and” are separate entries in the source; they are usually repeats but may differ in a detail not shown here. Equal entries are not always repeated. Records with an inconclusive call do not appear. Where a call stands in place of a potency, no number is given. Unmarked numbers belong to inactive results. Active and inactive are the calls of the source. The call rests on the fitted dose curve; in most records, active means well fitted curve in the direction sought with a large enough effect; inconclusive means small, poorly fitted or top-dose-only effect, or another doubt; inactive means no such curve, though single readings can be large; an effect the other way counts as inactive or inconclusive.

Legend:
[1] = Viability qHTS for spleen associated tyrosine kinase inhibitor (SYKi) naive MV4-11 cells (AID 1963823); further: nearly all actives have a fitted effect of over 40% in size; further: potency means the concentration at half of the fitted maximal effect
How it was run: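 Luminescence from CellTiter-Glo, developed 10 min at room temperature, gave viability of MV4-11 cells never exposed to SYK inhibitor. Cells (500/well) had been incubated with compounds for 72 hr under standard culture conditions.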

[2] = Viability qHTS for spleen associated tyrosine kinase inhibitor (SYKi) drug resistant MV4-11 cells (AID 1963824); further: nearly all actives have a fitted effect of over 35% in size; further: potency means the concentration at half of the fitted maximal effect
How it was run: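 SYK-inhibitor-resistant MV4-11 AML cells were seeded at 500 per well onto compound and cultured 72 hours (37 °C, 5% CO2). CellTiter-Glo was then added, and after 10 min at room temperature, luminescence gave viability.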

[3] = Quantitative highthroughput screen to assess conditional lethalithy of NOMO1 cells grown in RPMI1640 with untreated serum (RPMI+s) (AID 1963876); further: nearly all actives have a fitted effect of over 35% in size; further: potency means the concentration at half of the fitted maximal effect
How it was run: (§1)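 Each medium arm—HPLM with 10% dialyzed FBS, or RPMI1640 with 5 mM glucose and 10% untreated or dialyzed FBS—was screened against an 11-point, 3-fold compound titration for 48 h at 37 °C, with CellTiter-Glo luminescence as endpoint.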

[4] = Quantitative highthroughput screen to assess conditional lethalithy of NOMO1 cells grown in RPMI1640 with dialyzed fetal bovine serum (RPMI+ds) (AID 1963877); further: nearly all actives have a fitted effect of over 30% in size; further: potency means the concentration at half of the fitted maximal effect; on Viability: series mostly up to about 46 µM
How it was run: as §1

[5] = Quantitative highthroughput screen to assess conditional lethalithy of NOMO1 cells grown in Human Plasma-Like Medium with dialyzed fetal bovine serum (HPLM+ds) (AID 1963878); further: nearly all actives have a fitted effect of over 35% in size; further: potency means the concentration at half of the fitted maximal effect
How it was run: as §1

[6] = Quantitative highthroughput screen to assess conditional lethalithy of P12 Ichikawa cells grown in RPMI1640 with dialyzed fetal bovine serum (RPMI+ds) (AID 1963880); conditions: Potency: P12-Ichikawa viability; further: nearly all actives have a fitted effect of over 35% in size; further: potency means the concentration at half of the fitted maximal effect
How it was run: as §1

[7] = Quantitative highthroughput screen to assess conditional lethalithy of SEM cells grown in Human Plasma-Like Medium with dialyzed fetal bovine serum (HPLM+ds) (AID 1963882)
How it was run: as §1

[8] = Quantitative highthroughput screen to assess conditional lethalithy of SEM cells grown in RPMI1640 with unreated serum (RPMI+s) (AID 1963883); further: nearly all actives have a fitted effect of over 35% in size
How it was run: as §1

[9] = Quantitative highthroughput screen to assess conditional lethalithy of SEM cells grown in RPMI1640 with dialyzed fetal bovine serum (RPMI+ds) (AID 1963884); further: nearly all actives have a fitted effect of over 35% in size; further: potency means the concentration at half of the fitted maximal effect; on Viability: series mostly up to about 46 µM
How it was run: as §1

[10] = Cellular viability qHTS for adrenocortical cancer (ACC) cell line SW-13 (AID 1963989); conditions: SW-13 ACC cells viability, CellTiter-Glo, 48 h; activity (max response): stronger effect = lower value; further: nearly all actives have a fitted effect of over 65% in size; further: potency means the concentration at half of the fitted maximal effect;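 on activity (max response): cells grown in serum-free medium with ITS supplement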
How it was run: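 48 h treatment, SW-13 in ITS/DMEM serum-free; doses up to 46 uM; readout CellTiter-Glo luminescence; curve fit four-parameter logistic.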

[11] = Cellular viability qHTS for adrenocortical cancer (ACC) cell line NCI-H295R (AID 1963990); further: nearly all actives have a fitted effect of over 60% in size
How it was run: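 Compound titrations (up to 46 uM final) are applied to NCI-H295R cultures for 48 h at 37C. Viable cell number is estimated by CellTiter-Glo signal, normalised to DMSO and doxorubicin controls.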

[12] = Quantitative highthroughput screen to assess conditional lethalithy of P12 Ichikawa cells grown in Human Plasma-Like Medium with dialyzed fetal bovine serum (HPLM+ds) (AID 1963879); conditions: Potency: viability
How it was run: as §1

[13] = Quantitative highthroughput screen to assess conditional lethalithy of P12 Ichikawa cells grown in RPMI1640 with untreated serum (RPMI+s) (AID 1963881); conditions: Potency: viability
How it was run: as §1

SMILES	Potency [1]	Potency [2]	Potency [3]	Potency [4]	Potency [5]	Potency [6]	Potency [7]	Potency [8]	Potency [9]	Potency [10]	activity (max response) [10]	Potency [11]	Potency [12]	Potency [13]
OCCC#Cc1nc(-c2ccc(F)cc2)c(-c2ccncc2)n1CCCc1ccccc1	20.6 µM (active)	10.3 µM (active) and 11.8 µM (active)	inactive	inactive	inactive	inactive	inactive	inactive	18.7 µM (active)					
Cn1cnc([N+](=O)[O-])c1Sc1ncnc2nc[nH]c12	5.9 µM (active)	2.15 µM (active) and 2.35 µM (active)	6.62 µM (active)	5.26 µM (active)	2.64 µM (active)	5.9 µM (active)				5.01 µM (active) and 9.2 µM (active) and 7.94 µM (active)				
COc1c2occc2cc2ccc(=O)oc12	inactive	inactive	inactive	inactive	inactive	7.43 µM (active)	inactive	inactive	inactive		8.25% and 3.48%	inactive		
O=C1CCCC2=C1C(c1[nH]ncc1Cl)N=C(Nc1nc3ccccc3o1)N2 (centres undefined)	8.33 µM (active)	14.6 µM (active) and 13.2 µM (active)	inactive	inactive	18.7 µM (active)		inactive				-9.4%	inactive		
O=C(O)c1ccc(-c2c[nH]c3ncc(-c4ccccc4)cc23)cc1C1CCCC1	1.18 µM (active)	651 nM (active) and 2.35 µM (active)	inactive	inactive	inactive	6.62 µM (active)						inactive		
CN1c2cc(O)c(N=NC(N)=O)cc2CC1S(=O)(=O)O (centres undefined)	inactive	inactive	inactive	inactive		inactive	inactive	inactive	inactive		12.8%	inactive	inactive	inactive
